Assay results taken from PubChem BioAssay (EPA / NIEHS).
Calls of active or inactive are those of the source. The calls were made as follows: active = hit-call score of the fitted dose curve at least 0.9, where 1 is the maximum; inactive = score below 0.9.

Legend:
[1] = ATG_CRE_CIS: Attagene CIS-FACTORIAL HepG2 Assay for human cAMP Responsive Element (CRE) binding protein 3 (AID 2282926); conditions: HepG2 CRE cis-reporter, Attagene multiplexed mRNA; actives raise or lower the signal
In short: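 Cells carrying cis-regulated reporter constructs respond through their own endogenous factors. After 24 h treatment, RNA is reverse-transcribed, amplified, labelled and sized by capillary electrophoresis; up- and down-regulation are both scored against vehicle.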

[2] = biological target: CCAAT/enhancer-binding protein beta (Homo sapiens) (UniProt P17676); experiment: ATG_C_EBP_CIS: Attagene CIS-FACTORIAL HepG2 Assay for human CCAAT/Enhancer Binding Protein (C/EBP) beta (AID 2282927); conditions: HepG2 Attagene cis-factorial transcription factor reporter; actives raise or lower the signal
In short: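 HepG2 transiently transfected with multiplexed reporter units under cis-regulatory promoters reporting endogenous C/EBPb activity. After 24 h exposure, reporter mRNA assayed by RT-PCR, fluorescent labelling, HpaI digestion and capillary electrophoresis; bidirectional fitting versus DMSO.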

[3] = ATG_CMV_CIS: Attagene CIS-FACTORIAL HepG2 Assay for human CMV (Internal Marker) (AID 2282928); conditions: HepG2 CMV promoter reporter, transcription factor profiling; actives raise or lower the signal;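 also: endpoint acts as a background internal control marker rather than a target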
In short: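 Readout: fluorescent reporter cDNA fragments separated by capillary electrophoresis after RT-PCR and HpaI cut. Cells: HepG2 carrying transfected cis-promoter reporter constructs, dosed 24 h. Endpoint serves as background internal-marker control, fit bidirectionally versus DMSO.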

[4] = ATG_DR4_LXR_CIS: Attagene CIS-FACTORIAL HepG2 Assay for human Liver X Receptor (LXR), DR4 submotif (AID 2282929); conditions: HepG2 Attagene DR4 cis-reporter, mRNA transcription; actives raise or lower the signal
In short: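 HepG2 cells transiently transfected with cis-promoter-driven multiplexed reporter units (DR4 element) were dosed for 24 h. Reporter mRNA was quantified by RT-PCR, fluorescent primer extension, HpaI digestion and capillary electrophoresis; bidirectional fitting versus DMSO baseline.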

[5] = biological target: Aryl hydrocarbon receptor (Homo sapiens) (UniProt P35869); experiment: ATG_Ahr_CIS: Attagene CIS-FACTORIAL HepG2 Assay for human Aryl Hydrocarbon Receptor (Ahr) (AID 2282930); conditions: HepG2 AhR cis-factorial reporter transcription; actives raise or lower the signal
In short: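 HepG2 cells transiently transfected with cis-element-driven multiplexed reporter units; endogenous AhR activity read as reporter mRNA 24 h after dosing, via RT-PCR, 6-FAM labelling, HpaI digestion and capillary electrophoresis. Bidirectional fit relative to DMSO.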

[6] = ATG_AP_1_CIS: Attagene CIS-FACTORIAL HepG2 Assay for human Activator Protein 1 (AP-1) (AID 2282931); conditions: HepG2 Attagene cis-factorial AP-1 reporter mRNA; actives raise or lower the signal
In short: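 HepG2 cells transiently transfected with cis-element-driven multiplex reporter units; 24 h compound exposure. Reporter mRNA quantified by RT-PCR, FAM-labelled fragments resolved by capillary electrophoresis; bidirectional fit versus DMSO baseline.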

[7] = ATG_AP_2_CIS: Attagene CIS-FACTORIAL HepG2 Assay for human Activator Protein 2 (AP-2) (AID 2282932); conditions: HepG2 AP-2 cis-reporter, Attagene transcription factor profiling; actives raise or lower the signal
In short: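 Read-out: fluorescent reporter mRNA via RT-PCR and capillary electrophoresis, 24 h post-dose in transiently transfected HepG2. Endogenous factors drive cis-promoter reporters; gain or loss of signal fitted bidirectionally against DMSO.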

[8] = ATG_BRE_CIS: Attagene CIS-FACTORIAL HepG2 Assay for human Bone Morphogenetic Protein (BMP) Response Element (BRE) (AID 2282933); conditions: HepG2 BMP response element reporter, Attagene transcription factor profiling; actives raise or lower the signal
In short: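 After a 24 h chemical treatment, transiently transfected HepG2 cells were lysed for RNA; reporter transcripts were quantified by fluorescent RT-PCR and capillary electrophoresis, normalised to DMSO.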

[9] = biological target: Retinoic acid receptor alpha (Homo sapiens) (UniProt P10276); experiment: ATG_DR5_RAR_CIS: Attagene CIS-FACTORIAL HepG2 Assay for human Retinoic Acid Receptor Alpha (RARE), DR5 submotif (AID 2282934); conditions: HepG2 Attagene cis-factorial RARE DR5 reporter, mRNA; actives raise or lower the signal;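 as to AC50: reporter responds to endogenous RAR alpha beta and gamma in HepG2 not RARA alone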
In short: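 HepG2 cells transiently transfected with multiplexed reporter units; DR5 cis-element drives reporter through endogenous transcription factors. After 24 h dosing, reporter mRNA quantified by RT-PCR, fluorescent labeling, HpaI digestion and capillary electrophoresis; bidirectional fitting versus DMSO.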

[10] = biological target: Transcription factor E2F1 (Homo sapiens) (UniProt Q01094); experiment: ATG_E2F_CIS: Attagene CIS-FACTORIAL HepG2 Assay for human E2F Transcription Factor 1 (AID 2282935); conditions: HepG2 Attagene cis-reporter, E2F reporter RNA transcripts; actives raise or lower the signal
In short: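 Transient MRTU transfection of HepG2; 24 h compound exposure; RNA → oligo(dT) RT → PCR → FAM label → HpaI cut → CE fluorescence. Gain/loss of signal fit against DMSO.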

[11] = ATG_E_Box_CIS: Attagene CIS-FACTORIAL HepG2 Assay for human Enhancer Box (E-box) (AID 2282936); conditions: HepG2 E-box cis-reporter transcription, actives raise or lower the signal
In short: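 Transiently transfected HepG2, endogenous TF-driven reporters, 24 h dosing. Readout: RT-PCR plus capillary electrophoresis of fluorescent reporter fragments. Gain or loss of signal fitted bidirectionally against DMSO baseline.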

[12] = ATG_M_61_CIS: Attagene CIS-FACTORIAL HepG2 Assay for M61 Transcription Factor (Internal Marker) (AID 2282937); conditions: HepG2 Attagene CIS-FACTORIAL M61 internal marker reporter; actives raise or lower the signal
In short: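 HepG2 cells transiently transfected with cis-element-driven multiple reporter transcription units, dosed for 24 h. Reporter mRNA measured by RT-PCR, 6-FAM primer-extension labelling, HpaI digestion and capillary electrophoresis; bidirectional fit versus DMSO baseline.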

[13] = ATG_EGR_CIS: Attagene CIS-FACTORIAL HepG2 Assay for human Early Growth Response 1 (EGR1) (AID 2282938); conditions: HepG2 Attagene CIS-FACTORIAL EGR reporter mRNA; actives raise or lower the signal
In short: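 HepG2 cells transiently transfected with cis-promoter-driven multiplexed reporter transcription units; reporter mRNA measured 24 h after compound dosing by RT-PCR, 6-FAM primer extension, HpaI digestion and capillary electrophoresis. Bidirectional fit versus DMSO baseline.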

[14] = ATG_M_19_CIS: Attagene CIS-FACTORIAL HepG2 Assay for M19 Transcription Factor (Internal Marker) (AID 2282939); conditions: HepG2 Attagene CIS-FACTORIAL M19 internal marker reporter; actives raise or lower the signal
In short: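 In this multiplexed cell assay, transiently transfected HepG2 reporter units report endogenous transcription-factor activity; after 24 hours of treatment, labelled reporter cDNA fragments are quantified by capillary electrophoresis and fitted bidirectionally against DMSO.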

[15] = ATG_ERE_CIS: Attagene CIS-FACTORIAL HepG2 Assay for Estrogen Response Element (ERE) (AID 2282940); conditions: HepG2 ERE cis-reporter, Attagene RNA transcript; actives raise or lower the signal
In short: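 Measuring endogenous transcription factor output, the assay doses transfected HepG2 cells for 24 hours and quantifies reporter transcripts by fluorescent RT-PCR and capillary electrophoresis, with DMSO as baseline.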

Measured: AC50

Chain of Aryl hydrocarbon receptor (Homo sapiens) (P35869 whole entry, looked up): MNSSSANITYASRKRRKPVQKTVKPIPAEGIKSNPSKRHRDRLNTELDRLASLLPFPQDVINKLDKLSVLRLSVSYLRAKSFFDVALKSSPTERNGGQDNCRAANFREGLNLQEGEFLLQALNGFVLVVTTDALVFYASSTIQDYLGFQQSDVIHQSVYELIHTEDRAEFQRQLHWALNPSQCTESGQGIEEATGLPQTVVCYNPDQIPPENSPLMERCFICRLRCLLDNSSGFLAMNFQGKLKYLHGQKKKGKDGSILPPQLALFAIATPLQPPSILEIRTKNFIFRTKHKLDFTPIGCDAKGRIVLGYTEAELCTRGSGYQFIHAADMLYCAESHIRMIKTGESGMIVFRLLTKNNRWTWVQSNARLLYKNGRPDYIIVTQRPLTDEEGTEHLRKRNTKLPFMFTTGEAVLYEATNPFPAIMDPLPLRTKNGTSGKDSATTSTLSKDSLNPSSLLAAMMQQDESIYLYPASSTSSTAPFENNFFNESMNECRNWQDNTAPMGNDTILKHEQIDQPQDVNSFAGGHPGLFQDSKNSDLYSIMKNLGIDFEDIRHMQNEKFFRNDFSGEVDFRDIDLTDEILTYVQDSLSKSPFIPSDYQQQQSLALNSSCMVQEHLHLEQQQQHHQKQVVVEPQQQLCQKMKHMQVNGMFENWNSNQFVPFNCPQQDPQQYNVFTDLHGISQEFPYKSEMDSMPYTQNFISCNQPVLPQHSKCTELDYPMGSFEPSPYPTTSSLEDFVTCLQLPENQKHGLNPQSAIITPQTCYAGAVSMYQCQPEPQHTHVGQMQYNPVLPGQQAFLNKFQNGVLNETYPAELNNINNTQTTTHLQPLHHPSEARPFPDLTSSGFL
Chain of Transcription factor E2F1 (Homo sapiens) (Q01094 whole entry, looked up): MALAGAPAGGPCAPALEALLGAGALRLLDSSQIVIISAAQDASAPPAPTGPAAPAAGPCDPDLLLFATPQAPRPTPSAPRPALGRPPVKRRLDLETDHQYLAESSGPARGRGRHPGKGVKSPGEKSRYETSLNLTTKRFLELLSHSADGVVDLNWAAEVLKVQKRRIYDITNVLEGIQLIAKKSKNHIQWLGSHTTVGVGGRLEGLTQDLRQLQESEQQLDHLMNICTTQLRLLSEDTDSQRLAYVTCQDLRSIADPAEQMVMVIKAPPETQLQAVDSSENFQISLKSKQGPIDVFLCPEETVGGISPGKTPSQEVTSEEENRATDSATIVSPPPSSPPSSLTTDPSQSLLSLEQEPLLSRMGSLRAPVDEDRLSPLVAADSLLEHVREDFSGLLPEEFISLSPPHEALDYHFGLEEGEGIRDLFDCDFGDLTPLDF
Chain of CCAAT/enhancer-binding protein beta (Homo sapiens) (P17676 whole entry, looked up): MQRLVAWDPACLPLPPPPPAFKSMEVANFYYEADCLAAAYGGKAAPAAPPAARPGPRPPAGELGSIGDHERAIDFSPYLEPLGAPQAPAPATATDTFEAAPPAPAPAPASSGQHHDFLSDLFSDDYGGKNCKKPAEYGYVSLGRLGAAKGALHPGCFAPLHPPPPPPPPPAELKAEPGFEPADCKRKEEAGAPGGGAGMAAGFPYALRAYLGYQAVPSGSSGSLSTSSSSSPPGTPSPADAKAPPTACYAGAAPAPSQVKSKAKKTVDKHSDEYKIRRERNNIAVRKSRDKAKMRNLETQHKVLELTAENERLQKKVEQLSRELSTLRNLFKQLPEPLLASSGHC
Chain of Retinoic acid receptor alpha (Homo sapiens) (P10276 whole entry, looked up): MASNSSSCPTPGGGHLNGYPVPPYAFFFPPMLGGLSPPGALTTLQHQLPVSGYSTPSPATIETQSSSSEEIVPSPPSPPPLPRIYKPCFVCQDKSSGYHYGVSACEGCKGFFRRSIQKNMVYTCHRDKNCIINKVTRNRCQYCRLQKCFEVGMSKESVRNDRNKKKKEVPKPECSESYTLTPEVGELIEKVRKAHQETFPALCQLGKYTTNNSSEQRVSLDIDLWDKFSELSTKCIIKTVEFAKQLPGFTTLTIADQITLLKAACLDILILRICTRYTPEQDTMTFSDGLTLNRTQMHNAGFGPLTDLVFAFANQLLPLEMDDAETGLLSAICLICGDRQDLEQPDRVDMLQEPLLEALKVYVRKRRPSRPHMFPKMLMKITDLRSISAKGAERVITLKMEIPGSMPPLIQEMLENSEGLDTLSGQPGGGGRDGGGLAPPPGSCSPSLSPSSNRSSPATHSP

O=C(CCl)Nc1ccccc1
inactive: [2] | [3] | [5] | [6] | [9] | [12] | [15]
active: [1] 13.2 µM | [4] 76 µM | [7] 44 µM | [8] 5.35 µM | [10] 147 µM | [11] 73.5 µM | [13] 44.4 µM | [14] 167 µM

[Cl][Sn]([c]1ccccc1)([c]1ccccc1)[c]1ccccc1
inactive: [2] | [3] | [6] | [8] | [10] | [12] | [14]
active: [1] 0.367 µM | [4] 0.67 µM | [5] 1.09 µM | [7] 0.503 µM | [9] 0.227 µM | [11] 0.252 µM | [13] 0.257 µM | [15] 0.014 µM

OC(Cc1ccccc1Cl)(Cn1[nH]cnc1=S)C1(Cl)CC1 (stereo not given)
active: [6] 53 µM | [14] 64.6 µM | [15] 7.38 µM
inactive: all other assays above

Nc1ccc(Br)cc1
active: [5] 25.4 µM
inactive: all other assays above

O=S(=O)(F)C(F)(F)C(F)(F)C(F)(F)C(F)(F)F
inactive: all assays above

N#CCCC(Br)(C#N)CBr (stereo not given)
active: [1] 53.5 µM | [3] 62.1 µM | [5] 33.4 µM | [7] 49.9 µM | [9] 55.3 µM | [11] 62.4 µM | [13] 45.3 µM
inactive: all other assays above

COCC(=O)N(c1c(C)cccc1C)[C@H](C)C(=O)OC
inactive: all assays above

Cc1cc(SCc2sc(-c3ccc(C(F)(F)F)c(F)c3)nc2C)ccc1OCC(=O)O
active: [4] 23.8 µM | [7] 51.2 µM | [13] 26.3 µM
inactive: all other assays above

C#CCO
inactive: all assays above
